Screening data deposited in PubChem by National Center for Advancing Translational Sciences (NCATS).
FMDV antiviral: blocks foot and mouth disease virus | FMDV antiviral cell-based qHTS | Potency, µM (highest dose often 57.9 µM), for the others: at the highest dose activity change, negative = inhibition, hits mostly inhibitors | 1.2% of 410,000 active | AID 1159524; calls by dose curve; tested in HEK293T cells; further: read-out not given here; potency means the concentration at half of the fitted maximal effect; on the % scale 0 is the no-effect control and ±100 the full control effect; nearly all actives have a fitted effect of over 45% in size
HCMV inh: inhibitors of human cytomegalovirus | HFF cells, HCMV-luciferase reporter, 72 h; stronger effect = lower value | activity change, negative = inhibition, % at 57.5 µM | 4.5% of 410,000 active; in the data active means activity change below about -60%; inconclusive means no clear call, values can overlap the other calls; inactive means above about -39%; further: on the % scale 0 is the no-effect control and ±100 the full control effect
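Inhibition of viral replication was scored as loss of reporter luminescence in HFFs infected with HCMV-luciferase (MOI 1 PFU/cell) for 72 h; compounds tested at 2 doses, normalized to buffer and Salinomycin controls.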
HCV inh: blocks hepatitis C virus | Potency, µM (series often up to 41.8 µM), inactives show top-dose activity change, negative = inhibition, most hits filed as inhibitors | 3.4% of 340,000 active | Huh7.5.1 HCVcc-Cre infection, luciferase reporter, 44 h; active means well fitted inhibition curve with a large enough effect; inconclusive means small, poorly fitted or top-dose-only effect, or another doubt; inactive means no such curve, though single readings can be large or run the other way; further: potency means the concentration at half of the fitted maximal effect; on the % scale 0 is the no-effect control and ±100 the full control effect
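Antiviral activity was scored by luciferase reporter output from cells infected with HCVcc-Cre (~0.5 moi) in presence of compound, 44 h infection period, cells seeded 1,000/well 4 h prior.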
SARS PLpro yeast: blocks SARS-CoV papain-like protease in a yeast assay; Potency, µM (top dose mostly 32.9 µM), without a hit: top-dose activity, positive = growth rescue, hits mostly activators; 0.19% of 330,000 active; S. cerevisiae expressing SARS-CoV PLpro, growth rescue; calls by dose curve; further: potency means the concentration at half of the fitted maximal effect; 0% is about no effect; nearly all actives have a fitted effect of over 55% in size
MARV entry inh: Marburg virus entry inhibition | Marburg virus pseudotyped entry inhibition, cell reporter | Potency, µM (titrated, usually from 37.8 µM), without a hit: top-dose activity change, negative = inhibition, hits mostly inhibitors | 1.8% of 300,000 active; calls by dose curve; tested in HEK293 cells; further: potency means the concentration at half of the fitted maximal effect; on the % scale 0 is the no-effect control and ±100 the full control effect
LASV entry inh: inhibitors of Lassa virus binding or cell entry; Lassa virus pseudotype entry inhibition, cell reporter; Potency, µM (titrated, usually from 37.9 µM), for inactives: at the top dose activity change, negative = inhibition, hits mostly inhibitors; 1.2% of 300,000 active; calls by dose curve; tested in HEK293 cells; further: potency means the concentration at half of the fitted maximal effect; on the % scale 0 is the no-effect control and ±100 the full control effect; nearly all actives have a fitted effect of over 50% in size
Starred values were filed as active, the others as inactive; ? = inconclusive; . = no result shown; ! = not active in a repeat; [ ] = another dose, or the depositor's remark. An excerpt weighted towards active compounds, which were near 8% of everything screened.

SMILES | FMDV antiviral | HCMV inh | HCV inh | SARS PLpro yeast | MARV entry inh | LASV entry inh
CCCC(=O)Nc1ccc(S(=O)(=O)Nc2cc(OC)ncn2)cc1 | 17.3% | -6.7 | 14.4% | -5.7% | . | .
Cc1cccc(C(=O)N(Cc2cccs2)C2CCS(=O)(=O)C2)c1 (stereo not drawn) | -7.8% | -9.0 | 9.4% | 3.4% | . | .
CCOC(=O)Nc1c[n+](N2CCOCC2)no1 | . | . | . | . | 0.7% | .
CCC(C)NS(=O)(=O)c1ccc(S(=O)(=O)N2CC=C(c3ccc(F)cc3)CC2)cc1 (stereo not drawn) | ? | -72.8* | ? | -8.1% | ? | -5.7%
CC(C)Cc1nc(SCc2cccnc2)c2c(=O)n(C)c(=O)n(C)c2n1 | ? | ? | 10µM* | -0.2% | ? | ?
Cc1cc(NC(=O)CN(C)S(=O)(=O)c2ccc3c(c2)CCC(=O)N3)ccc1Br | 14.1µM* | ? | . | . | ? | -27.5%[46.1 µM]
COc1cc(/C=C/C(=O)c2ccc(Cl)s2)cc(OC)c1O | 12.6µM* | . | 12.6µM* | -29.3% | ? | ?
Cc1csc2nc(COC(=O)c3ccc(NC(=O)C(C)C)cc3)cc(=O)n12 | 5.0% | -34.3 | . | . | . | ?
COc1ccc(S(=O)(=O)NCCN2CCOCC2)c(C)c1C | 27.3% | 39.4 | 16.1% | 0.3% | -1.8%[46.1 µM] | 10.4%[46.1 µM]
CCOc1cc(/C=N/NC(=O)Cc2ccc(C(F)(F)F)cc2[N+](=O)[O-])c(Br)cc1OC | -23.5% | -20.5 | ? | 5.0% | -7.8%[46.1 µM] | -16.7%
Cc1ccc(S(=O)(=O)CC2CSc3nc(N)cc(=O)n32)cc1 (stereo not drawn) | -0.5% | 3.8 | 9.2% | ? | -2.3% | 18.3%
CC(C(=O)NC1CCCc2ccccc21)N1C(=O)C2CCCCC2C1=O (stereo not drawn) | 6.0% | 0.2 | 21.5% | 0.5% | . | .
CCn1c(C)c(C)c2cc(C(=O)Nc3cccc(Cl)c3)ccc21 | 1.2% | 21.9 | 2µM* | -13.6% | ? | -21.3%
CCCCn1c(-c2ccc(C(C)(C)C)cc2)nc2cc3[nH]c(=O)c(C(C)C)nc3cc21 | 35.5µM* | 12.0 | -12.6% | -12.1% | . | .
COc1cccc(N2CC(NC(=O)C(c3ccccc3)c3ccccc3)CC2=O)c1 (stereo not drawn) | -21.4% | -22.5 | . | . | . | -6.1%[46.1 µM]
CN1Cc2sc(NC(=S)NC(=O)c3ccccc3)c(C#N)c2CC1(C)C | ? | -75.7* | ? | -2.5% | ? | ?
COc1ccc2c(c1)OC[C@H]1[C@H]2N2C(=O)c3cc(OC)ccc3NC(=O)[C@@]2(C)[C@H]1c1ccccc1 | -29.5% | -21.0 | ? | 3.2% | . | .
O=C1c2cccnc2C(Nc2ccc(Cl)cc2)N1Cc1cccs1 (stereo not drawn) | -15.2% | -64.7* | 3.0% | 2.0% | ? | -17.5%
NC1=NC(=O)/C(=C\c2ccc(O)c([N+](=O)[O-])c2)S1 | 5.4% | -30.4 | -4.4% | -0.2% | 5.8% | 10.1%
CC1(C)[C@@]2(C(=O)N(CCC#N)CCC#N)CC[C@]1(C)C(=O)C2 | . | . | . | . | -2.4% | .
CC(=O)c1ccc(N2CCN(c3ccnc4cc(Cl)ccc34)CC2)cc1 | ? | ? | ? | ? | 10.4%[46.1 µM] | ?
CC(C)(C)Cc1c(-c2cccc(Cl)c2)nc2ccc(Br)cn12 | 8.8% | -20.9 | . | . | . | .
Cc1cccc(C(=O)N2CCOc3ccc(CN(C)Cc4cc(C5CC5)n[nH]4)cc3C2)n1 | -7.7% | . | . | . | . | .
COc1ccc(S[C@]2(C(=O)N3CCCC3)CC(=O)N(c3ccccc3)[C@@H]2c2ccc(OC)cc2)cc1 | . | -24.5 | . | . | . | .
Cc1ccc(/C=C/C(=O)Nc2ccc(Oc3ccccc3)cc2)o1 | -4.3% | -29.6 | 11.2µM* | -69.0% | ? | -17.1%
SMILES | FMDV antiviral | HCMV inh | HCV inh | SARS PLpro yeast | MARV entry inh | LASV entry inh
COc1ccc(NC(=S)N(CCc2c(C)[nH]c3ccccc23)Cc2ccco2)cc1 | -8.5% | ? | -10.0% | 3.9% | 13µM* | ?
CCN(CC)CCNC(=O)c1cc(Cl)c(N)cc1OC | -24.7% | -39.2 | -8.5%[8.37 µM] | -4.3% | ? | ?
CCOc1ccc(-c2cc(C(=O)N3CCN(c4ccccn4)CC3)c3ccccc3n2)cc1 | 56.9% | 37.5 | 7.08µM*! | -4.8% | ? | ?
CCOC(=O)C1NNN2C3CCCCC3C(N(CC)CC)NC12 (stereo not drawn) | . | . | . | . | 17.5%[46.1 µM] | .
COc1ccc(-c2nc3ccccn3c2CN2CCN(c3ccccc3F)CC2)cc1 | -27.2% | -60.8* | ? | -2.6% | -18.4%[46.1 µM] | -13.0%
N=c1c2ccccc2nnn1-c1cccc(C(F)(F)F)c1 | 1.7% | -60.6* | 17.7% | -0.9% | -3.4% | 14.9%[46.1 µM]
COc1ccc(N2CCN(C(=O)NCc3ccc(OC)c(OC)c3)CC2)cc1 | 2.4% | -67.7* | 7.4% | -1.3% | -10.3%[46.1 µM] | .
O=C(Cn1nc2c(cc1=O)CCCC2)NCc1ccc(Cl)cc1 | 4.4% | -10.5 | . | . | . | -3.0%[46.1 µM]
CCCCN(C(=O)CCC(=O)Nc1cc(C)on1)C(C(=O)NC(C)(C)C)c1ccccc1Cl (stereo not drawn) | -1.4% | -13.8 | 0.8% | -1.0% | 2.5%[46.1 µM] | 13.4%[46.1 µM]
CN(C)CCn1c(=N)n(CC(O)c2ccc(Cl)c(Cl)c2)c2ccccc21 (stereo not drawn) | ? | -36.4 | 7.08µM* | 0.1% | . | .
O=C(OCCN1CCN(c2ncc(C(F)(F)F)cc2Cl)CC1)c1ccc(Cl)cc1 | -6.1% | -9.0 | 12.9% | -7.9% | 11.2% | -1.9%
c1ccc(CN2CCN(c3ncnc4c3cnn4-c3ccccc3)CC2)cc1 | ? | 25.2 | . | . | . | ?
COC(=O)c1ccc(Oc2c(C)oc3cc(OCc4cnn(-c5ccccc5)c4)ccc3c2=O)cc1 | -23.1% | 62.3 | 2.1% | 15.9% | -11.9% | -5.7%
CCCN(CCC)C(=O)CSc1nc2ccccc2c(=O)n1Cc1ccco1 | -28.7% | -21.3 | . | . | . | -8.8%[46.1 µM]
Cc1cnc(NC(=O)CC(C)c2ccccc2)s1 (stereo not drawn) | 3.3% | -67.6* | ? | 1.1% | ? | 3.8%[46.1 µM]
CC(C)[C@H](NC(=O)c1ccc([N+](=O)[O-])cc1Cl)C(=O)N1CCN(C/C=C/c2ccccc2)CC1 | ? | -19.6 | 14.1µM* | 1.5% | ? | ?
CCN(c1ccccc1)S(=O)(=O)c1ccc(NC(=S)NC(=O)c2cccs2)cc1 | ? | ? | 10µM* | 3.5% | ? | ?
CC(C)Cn1c(/C=C/c2ccc(F)cc2)nc2ccccc21 | 5.6% | 29.2 | . | . | ? | ?
Cc1cc(-c2csc(Nc3ccccn3)n2)ccc1F | -33.1% | 158.5 | 6.31µM* | 3.5% | ? | ?
O=C(O)c1cc2[nH]c3c(c2cc1Cl)CCCC3 | 4.7% | 33.5 | 1.2% | -2.7% | 11.6%[46.1 µM] | 6.1%[46.1 µM]
